Compound activity (PubChem BioAssay)
esBAF inh – inhibitors of esBAF chromatin remodeling in mouse ES cells; hit rate 2% among 350,000; Bmi1-luciferase knock-in reporter, 24 h; 100% = twice the neutral-well signal; reporter increase, % at 12.5 µM; AID 602393; in the data active = activation above about 40%;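 note: a rise in the Bmi1 reporter signal indicates esBAF inhibition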
MITF act – activators of MITF-driven TRPM1 promoter activity in SK-MEL-5 cells; SK-MEL-5 TRPM1-promoter luciferase, 24 h; % of positive control, neutral wells = 0; activation, % at 12.5 µM; hit rate 0.75% among 300,000; AID 588334;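 active = mean activation of at least 80% with every replicate also reaching 80%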
PvdQ inh – blocks Pseudomonas aeruginosa PvdQ acylase activity | inhibition, % at 10 µM | AID 488965 | purified PvdQ acylase, fluorescence plate reader | hit rate 0.063% among 340,000; in the data active = inhibition above about 30%, passing the limit was not always enough
Wnt bcat act – Wnt/beta-catenin pathway activation; Wnt/beta-catenin reporter cell assay, activator, plate reader; activation, % at 9.35 µM; hit rate 1.2% among 300,000; AID 743398; in the data active = activation above about 30%, passing the limit was not always enough
Glyco luc inh – blocks N-linked glycosylation in D54 reporter cells; reporter increase, % at 12.5 µM; D54 ERlucT glycosylation luciferase reporter, 24 h; percent of 100 nM tunicamycin response; AID 588692; hit rate 0.23% among 360,000;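 active = mean luciferase reporter signal, scaled so untreated is 0 and the glycosylation-blocking control 100, at or above a set limit in every replicate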;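 note: luciferase carries N-glycosylation sites so blocking glycosylation raises the light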
Vif imaging – inhibitors of HIV Vif; HEK293T cells, Vif self-association by quenched fluorescence, imaging, 24 h; inhibition, % at 7.49 µM; hit rate 0.35% among 340,000; AID 602346; in the data active = inhibition above about 50%, passing the limit was not always enough
Large screens that a line does not name were inactive; ! = a repeat was not active. Most compounds without a hit are left out; they make up all but 2.9% or so of the library.

CCCCn1c(=O)c(C=Nc2cccnc2Cl)c(O)n(CCCCl)c1=O	Wnt bcat act 51 (no result: esBAF inh)
CN1CCc2nc3ccc(F)cc3c(C(N)=O)c2C1	Vif imaging 60 (no result: MITF act, Wnt bcat act)
O=C1OC(c2ccc(Br)cc2)=N/C1=C\N1CC2CC(C1)c1cccc(=O)n1C2 (stereo not given)	none
N#Cc1cc2c(nc1SCC(=O)Nc1ccc(Cl)cc1)C1CCN2CC1	esBAF inh 46
COC(=O)[C@H]1[C@H](CO)[C@H]2Cn3c(ccc(C4=CCCCC4)c3=O)[C@@H]1N2Cc1cccnc1	none (no result: MITF act, PvdQ inh, Wnt bcat act, Glyco luc inh, Vif imaging)
CC1(C)CN=C(Nc2nc3ccccc3s2)S1	esBAF inh 50 (no result: Wnt bcat act)
ClCCOCCCl	Glyco luc inh 85
O=C(O)[C@@H]1[C@@H](CO)[C@@H]2Cn3c(ccc(C4=CCCCC4)c3=O)[C@H]1N2C(=O)Cc1ccccn1	none (no result: MITF act, PvdQ inh, Wnt bcat act, Glyco luc inh, Vif imaging)
CC=Cc1ccc2n(c1=O)C[C@@H]1[C@@H](CO)[C@H](C(=O)OC)[C@H]2N1CC1CCOCC1 (mixture of isomers)	none (no result: MITF act, PvdQ inh, Wnt bcat act, Glyco luc inh, Vif imaging)
C=C1C(=O)O[C@@H]2C[C@@H](C)[C@@H]3C=CC(=O)[C@@]3(C)[C@@H](O)[C@H]12	Vif imaging 54
CN(C)c1ccc(/C=C/c2cc[n+](C)c3ccccc23)cc1	Glyco luc inh 39!
CC(=NCCc1ccccc1)c1c(O)n(C)c(=O)n(C)c1=O	none (no result: esBAF inh)
CC(C)CC#Cc1ccc([C@H]2[C@@H](CO)N3CCCCN(C(=O)Cc4ccccn4)C[C@H]23)cc1	none (no result: MITF act, PvdQ inh, Wnt bcat act, Glyco luc inh, Vif imaging)
Cc1ccc2c(c1N)C(=O)c1ccccc1C2=O	esBAF inh 55, MITF act 95, Wnt bcat act 44
CCCN1[C@@H]2c3ccc(-c4ccccc4)c(=O)n3C[C@H]1[C@H](CO)[C@H]2C(=O)OC	none (no result: MITF act, PvdQ inh, Wnt bcat act, Glyco luc inh, Vif imaging)
O=C(CN1CC=C(c2ccccc2)CC1)Nc1cc(Cl)ccc1Cl	none (no result: esBAF inh)
c1ccc2c(c1)-c1cccc3cccc-2c13	none
C[CH2][Hg][S]c1ccccc1C(=O)O	Glyco luc inh 63
COC(=O)[C@H]1[C@H](CO)[C@H]2Cn3c(ccc(-c4ccccc4F)c3=O)[C@@H]1N2C(=O)C1CC1	none (no result: MITF act, PvdQ inh, Wnt bcat act, Glyco luc inh, Vif imaging)
CC=Cc1ccc2n(c1=O)C[C@H]1[C@H](CO)[C@@H](C(=O)OC)[C@@H]2N1CC1CC1 (mixture of isomers)	none (no result: MITF act, PvdQ inh, Wnt bcat act, Glyco luc inh, Vif imaging)
O=C1NC(=O)C(=Cc2ccc(N3CCN(C(=O)c4ccccc4)CC3)c([N+](=O)[O-])c2)C(=O)N1	none (no result: esBAF inh, Wnt bcat act)
CN1C(=O)NC(=O)C(N=Nc2ccc(Cl)cc2)C1=O (stereo not given)	esBAF inh 42
CC[n+]1c(/C=C/C=C/c2ccc(N(C)C)cc2)sc2ccccc21	Glyco luc inh 28 (no result: esBAF inh, MITF act)
COC(=O)[C@H]1[C@H](CO)[C@H]2Cn3c(ccc(C4=CCCC4)c3=O)[C@@H]1N2CC1CCCCC1	none (no result: MITF act, PvdQ inh, Wnt bcat act, Glyco luc inh, Vif imaging)
CCCCn1c(O)c(C(CC)=NC(C)c2ccccc2)c(=O)[nH]c1=O (stereo not given)	none
Cn1c(O)c(Cc2ccc(OCc3ccccc3)cc2)c(=O)n(C)c1=O	Wnt bcat act 33
Cc1nc2c(c(C)nn2-c2ccccc2)c(C)c1CCC(=O)N1CCC2(CC1)OCCO2	esBAF inh 55 (no result: Wnt bcat act)
C=C1N2CCC(CC2)C1(O)c1ccc(C)c(C)c1 (stereo not given)	Vif imaging 51
COC(=O)[C@@H]1[C@@H](CO)[C@@H]2Cn3c(ccc(-c4ccccc4F)c3=O)[C@H]1N2C(=O)C1CC1	none (no result: MITF act, PvdQ inh, Wnt bcat act, Glyco luc inh, Vif imaging)
O=C(NCNC(=O)NC1C(=O)NC(=O)N1CO)NC1C(=O)NC(=O)N1CO (stereo not given)	Vif imaging 123
CC=Cc1ccc2n(c1=O)C[C@@H]1[C@@H](CO)[C@H](C(=O)N(C)C)[C@H]2N1C (mixture of isomers)	none (no result: MITF act, PvdQ inh, Wnt bcat act, Glyco luc inh, Vif imaging)
Nc1c2c(nc3ccccc13)CCN(Cc1ccccc1)C2	none
COC(=O)[C@@H]1[C@@H](CO)[C@@H]2Cn3c(ccc(-c4cccc(OC)c4)c3=O)[C@H]1N2C(=O)c1ccccc1F	none (no result: MITF act, PvdQ inh, Wnt bcat act, Glyco luc inh, Vif imaging)
CN1CCN(c2ccc([N+](=O)[O-])c(N3CCCCC3)c2)CC1	none (no result: Wnt bcat act)
COC(=O)[C@@H]1[C@@H](CO)[C@@H]2Cn3c(ccc(C4=CCCCC4)c3=O)[C@H]1N2CC1CCCC1	none (no result: MITF act, PvdQ inh, Wnt bcat act, Glyco luc inh, Vif imaging)
Cc1nc2c(-c3ccccc3)c(C)nn2c(C)c1CCC(=O)N1CCC2(CC1)OCCO2	none (no result: MITF act)
Nc1nonc1C(=O)N/N=C/c1ccc([N+](=O)[O-])o1	Glyco luc inh 30 (no result: esBAF inh)
O=C1OC(c2ccc([N+](=O)[O-])cc2)=N/C1=C/N1CC2CC(C1)c1cccc(=O)n1C2 (stereo not given)	Vif imaging 52 (no result: esBAF inh)
COc1ccc(-c2cc(C(=O)N3CCC4(CC3)OCCO4)c3ccccc3n2)cc1	esBAF inh 41
C=C1N2CCC(CC2)C1(O)c1ccc(C)cc1 (stereo not given)	none
CCCCn1c(O)c(C(C)=NCc2ccco2)c(=O)[nH]c1=O	Wnt bcat act 45 (no result: MITF act)
O=C(Cn1ncc2c3ccccc3n(Cc3cccc(Cl)c3)c2c1=O)N1CCC2(CC1)OCCO2	Vif imaging 56 (no result: Wnt bcat act)
C=CCn1c(O)c(C(CC)=NC(C)c2ccccc2)c(=O)[nH]c1=O (stereo not given)	Glyco luc inh 26 (no result: MITF act, Wnt bcat act)
c1ccc2c(c1)[IH]c1ccccc1-2	Glyco luc inh 54
CC=Cc1ccc2n(c1=O)C[C@@H]1[C@@H](CO)[C@H](C(=O)OC)[C@H]2N1C(=O)CC1CC1 (mixture of isomers)	none (no result: MITF act, PvdQ inh, Wnt bcat act, Glyco luc inh, Vif imaging)
COc1ccc(-c2ccc3n(c2=O)C[C@@H]2[C@@H](CO)[C@H](C(=O)O)[C@H]3N2C(=O)c2ccccc2F)cc1	none (no result: MITF act, PvdQ inh, Wnt bcat act, Glyco luc inh, Vif imaging)
CCOc1ccc(-c2cc(C(=O)N3CCC4(CC3)OCCO4)c3ccccc3n2)cc1	MITF act 100 (no result: esBAF inh)
N#Cc1cc2c(nc1SCC(=O)Nc1cc(Cl)ccc1Cl)C1CCN2CC1	esBAF inh 58
CCOc1ccccc1-n1c(O)c(C=Nc2ccc(N(CC)CC)cc2)c(=O)[nH]c1=O	Glyco luc inh 29 (no result: Wnt bcat act)
COC(=O)[C@@H]1N[C@@H]2c3ccc(C4=CCCC4)c(=O)n3C[C@@H]2[C@H]1CO	none (no result: MITF act, PvdQ inh, Wnt bcat act, Glyco luc inh, Vif imaging)
COC(=O)[C@H]1[C@H](CO)[C@H]2Cn3c(ccc(-c4cccnc4)c3=O)[C@@H]1N2CCc1ccccc1	none (no result: MITF act, PvdQ inh, Wnt bcat act, Glyco luc inh, Vif imaging)
CNc1cc(N2CCNCC2)ccc1[N+](=O)[O-]	Vif imaging 51 (no result: esBAF inh)
CCN(CC)c1ccc(/C=C2\C(=O)NC(=S)N(C)C2=O)o1	Wnt bcat act 37 (no result: MITF act)
C=CCn1c(O)c(C(C)=NCc2ccco2)c(=O)[nH]c1=O	none
COc1ccc(C#Cc2ccc([C@H]3[C@@H](CO)N4CCCCN(C(=O)Cc5ccccc5)C[C@H]34)cc2)cc1	none (no result: MITF act, PvdQ inh, Wnt bcat act, Glyco luc inh, Vif imaging)
CN1CCCN(c2ccc([N+](=O)[O-])nc2)CC1	Vif imaging 52
O=C1NC(=O)C(=Cc2cc([N+](=O)[O-])ccc2N2CCCCC2)C(=O)N1	Vif imaging 59
O=C(O)[C@@H]1[C@@H](CO)[C@@H]2Cn3c(ccc(C4=CCCCC4)c3=O)[C@H]1N2CCc1ccccc1	none (no result: MITF act, PvdQ inh, Wnt bcat act, Glyco luc inh, Vif imaging)
CN1CC(Br)C(=O)NC1=O (stereo not given)	none
